# Screening results (PubChem)
# ST2 inh – inhibitors of human ST2 (IL1RL1) binding to IL-33. 78,000 tested, 2.3% active. inhibition, % for hits at 17 µM. Q01638. AlphaLISA ST2-Fc/biotin-IL-33 interaction, 1 h; in the data active means inhibition above about 30%
# * hit, by the source's call; i = inactive. This is one part of a sample in which hits are shown more often than they occur.
SMILES,ST2 inh
O=[N+]([O-])c1ccccc1CN1CC=C(c2ccc(F)cc2)CC1,30.0%*
CN1C(=O)C2(CCN(Cc3cccnc3N)CC2)c2ccccc21,i
COc1ccc(-c2ccc3n(c2=O)C[C@H]2C[C@@H]3CN(C(=O)CSCC(=O)O)C2)cc1,i
C=CCN1C(=O)NC(=O)/C(=C/c2cc(Br)c(OCC(=O)O)c(OC)c2)C1=O,i
C=C[C@H]1CN2CC[C@H]1C[C@@H]2CNC(=S)Nc1ccc(C#N)cc1,i
O=[N+]([O-])c1cccc(CN2CC=C(c3ccc(F)cc3)CC2)c1,35.0%*
Cc1nc(-c2ccccc2)cc([C@H]2CN3CC[C@H]2C[C@@H]3CNC(=O)c2ccccc2C(=O)O)n1,i
O=[N+]([O-])c1ccccc1CN1CCN(c2ccc(Cl)cc2)CC1,i
O=[N+]([O-])c1ccc(NCCCN2CCOCC2)c2cccnc12,i
C=C(CO)[C@H]1Cc2c(ccc3c2O[C@@H]2COc4cc(OC)c(OC)cc4[C@]2(O)C3=O)O1,i
CN1CCN(Cc2cccc([N+](=O)[O-])c2)CC1,i
Clc1cccc(N2CCN(Cc3ccccc3Cl)CC2)c1,i
Cn1nc(C2CCCCC2)cc1[C@H]1CN2CC[C@H]1C[C@@H]2COC(=O)Nc1ccccc1,i
CN(C)c1ccc(CNC[C@H]2C[C@@H]3CCN2C[C@@H]3c2cc(-c3ccco3)nn2C)cc1,i
NC(=O)c1ccc(OCC(O)CN2CC=C(c3ccc(F)cc3)CC2)cc1 (stereo not drawn),i
COCC(=O)N1CCCN(C)C2(CCN(C)CC2)C1,i
C#C[C@H]1CN2CC[C@H]1C[C@@H]2CNC(=S)NCC1CCCCC1,i
Cc1ccccc1CN1CCN(Cc2ccc3c(c2)OCO3)CC1,i
CN1CCN(Cc2ccccc2[N+](=O)[O-])CC1,i
CCc1ccc(CN(C)C(C)Cc2cc(C)ccn2)nc1 (stereo not drawn),i
COc1ccccc1C(=O)N1C[C@@H]2C[C@H](C1)c1c(-c3ccccc3F)ccc(=O)n1C2,i
CN1CCN(C[C@H]2CN3CC[C@H]2C[C@@H]3CNC(=S)Nc2ccc(-n3cccn3)cc2)CC1,i
CCn1c(C(=O)O)c(CC(=O)N2CCN(C)CC2)c2ccccc21,i
CC(Nc1ccc([N+](=O)[O-])c2cccnc12)c1ccc(Br)cc1 (stereo not drawn),40.0%*
